# Assay results taken from the supplement of paper PMC8728848.
# Only a selection was taken, and the strongest signals are over-represented in it overall.
# How the values were obtained:
# Assay in all cases: glycan array binding signal (z-score within array); higher = stronger binding
# Settings in all cases: glycan notation: IUPAC condensed, linker removed
# [1] = biological target: Fuc(a1-2)Gal(b1-3)GalNAc(a1-3)[Fuc(a1-2)]Gal(b1-4)GlcNAc
# Method in brief: (§1)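 Glycan array data were curated from 3228 arrays in the Consortium for Functional Glycomics database and kept only where the protein sequence was available. Glycan names were converted to IUPAC-condensed notation, and columns mapping to the same glycan were averaged. The binding signal is a within-array Z-score, averaged across arrays of the same protein sequence at different concentrations or buffers and across linkers. Negative Z-scores can be read as non-binding.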
# [2] = biological target: Fuc(a1-2)[Gal(a1-3)]Gal(b1-3)GlcNAc(b1-2)Man(a1-3)[Fuc(a1-2)[Gal(a1-3)]Gal(b1-3)GlcNAc(b1-2)Man(a1-6)]Man(b1-4)GlcNAc(b1-4)[Fuc(a1-6)]GlcNAc
# Method in brief: as §1
# [3] = biological target: Fuc(a1-2)[Gal(a1-3)]Gal(b1-3)GlcNAc(b1-3)GalNAc
# Method in brief: as §1
# [4] = biological target: Fuc(a1-2)[Gal(a1-4)]Gal(b1-4)GlcNAc
# Method in brief: as §1
# [5] = biological target: Fuc(a1-2)[GalNAc(a1-3)]Gal(b1-3)GlcNAc(b1-6)GalNAc
# Method in brief: as §1
# [6] = biological target: Fuc(a1-2)[GalNAc(a1-3)]Gal(b1-4)GlcNAc(b1-3)Gal(b1-4)GlcNAc
# Method in brief: as §1
# [7] = biological target: Fuc(a1-3)[Gal3S(b1-4)]GlcNAc
# Method in brief: as §1
# [8] = biological target: Gal(a1-3)Fuc(a1-2)Gal(b1-4)GlcNAc(b1-3)[Gal(a1-3)Fuc(a1-2)Gal(b1-4)GlcNAc(b1-6)]GalNAc
# Method in brief: as §1
# [9] = biological target: Gal(a1-3)Gal(b1-4)GlcNAc(b1-2)Man
# Method in brief: as §1
# [10] = biological target: Gal(a1-3)Gal(b1-4)GlcNAc(b1-2)Man(a1-3)[Gal(a1-3)Gal(b1-4)GlcNAc(b1-2)Man(a1-6)]Man(b1-4)GlcNAc(b1-4)GlcNAc
# Method in brief: as §1
# [11] = biological target: Gal(a1-3)[Gal(a1-4)]Gal(b1-4)GlcNAc
# Method in brief: as §1
# Gal(a1-4)Gal(b1-4)Glc = biological target: Gal(a1-4)Gal(b1-4)Glc
# Method in brief: as §1
# Gal(a1-4)Gal(b1-4)GlcNAc = biological target: Gal(a1-4)Gal(b1-4)GlcNAc
# Method in brief: as §1
# [12] = biological target: Gal(b1-3)GlcNAc(b1-3)Gal(b1-3)GlcNAc
# Method in brief: as §1
# [13] = biological target: Gal(b1-3)GlcNAc(b1-3)Gal(b1-4)GlcNAc(b1-3)Gal(b1-4)GlcNAc(b1-2)[Gal(b1-3)GlcNAc(b1-3)Gal(b1-4)GlcNAc(b1-3)Gal(b1-4)GlcNAc(b1-6)]Man(a1-6)[Gal(b1-3)GlcNAc(b1-3)Gal(b1-4)GlcNAc(b1-3)Gal(b1-4)GlcNAc(b1-2)Man(a1-3)]Man(b1-4)GlcNAc(b1-4)[Fuc(a1-6)]GlcNAc
# Method in brief: as §1
# [14] = biological target: Gal(b1-4)GalNAc(b1-3)[Fuc(a1-2)]Gal(b1-4)GlcNAc
# Method in brief: as §1
# [15] = biological target: Gal(b1-4)GlcNAc(b1-2)Man(a1-3)[GlcNAc(b1-4)][Gal(b1-4)GlcNAc(b1-2)Man(a1-6)]Man(b1-4)GlcNAc(b1-4)GlcNAc
# Method in brief: as §1
# [16] = biological target: Gal(b1-4)GlcNAc(b1-2)[Gal(b1-4)GlcNAc(b1-4)]Man(a1-3)[Gal(b1-4)GlcNAc(b1-2)[Gal(b1-4)GlcNAc(b1-6)]Man(a1-6)]Man(b1-4)GlcNAc(b1-4)GlcNAc
# Method in brief: as §1
# [17] = biological target: Gal(b1-4)GlcNAc(b1-3)Gal(b1-4)GlcNAc(b1-3)Gal(b1-4)GlcNAc(b1-2)Man(a1-3)[Gal(b1-4)GlcNAc(b1-3)Gal(b1-4)GlcNAc(b1-3)Gal(b1-4)GlcNAc(b1-2)Man(a1-6)]Man(b1-4)GlcNAc(b1-4)GlcNAc
# Method in brief: as §1
# [18] = biological target: Gal(b1-4)GlcNAc(b1-6)Gal(b1-4)GlcNAc
# Method in brief: as §1
# Gal3S(b1-3)GalNAc = biological target: Gal3S(b1-3)GalNAc
# Method in brief: as §1
# Gal3S(b1-3)GlcNAc = biological target: Gal3S(b1-3)GlcNAc
# Method in brief: as §1
# Gal3S(b1-4)Glc = biological target: Gal3S(b1-4)Glc
# Method in brief: as §1
# Gal3S(b1-4)Glc6S = biological target: Gal3S(b1-4)Glc6S
# Method in brief: as §1
# Gal3S(b1-4)GlcNAc6S = biological target: Gal3S(b1-4)GlcNAc6S
# Method in brief: as §1
# [19] = biological target: Gal3S(b1-4)[Fuc(a1-3)]GlcNAc6S
# Method in brief: as §1
# Gal3S4S(b1-4)GlcNAc = biological target: Gal3S4S(b1-4)GlcNAc
# Method in brief: as §1
# Gal3S6S(b1-4)GlcNAc = biological target: Gal3S6S(b1-4)GlcNAc
# Method in brief: as §1
# Gal4S6S(b1-4)GlcNAc = biological target: Gal4S6S(b1-4)GlcNAc
# Method in brief: as §1
# GalNAc(b1-4)GlcNAc6S = biological target: GalNAc(b1-4)GlcNAc6S
# Method in brief: as §1
# [20] = biological target: GlcNAc(b1-2)Man(a1-3)[GlcNAc(b1-4)][GlcNAc(b1-2)Man(a1-6)]Man(b1-4)GlcNAc(b1-4)[Fuc(a1-6)]GlcNAc
# Method in brief: as §1
# [21] = biological target: GlcNAc(b1-3)Gal(b1-4)GlcNAc(b1-3)GalNAc
# Method in brief: as §1
# Kdn(a2-3)Gal(b1-3)GalNAc = biological target: Kdn(a2-3)Gal(b1-3)GalNAc
# Method in brief: as §1
# [22] = biological target: Man(a1-3)[Man(a1-6)]Man(a1-6)[Man(a1-3)]Man(b1-4)GlcNAc(b1-4)GlcNAc
# Method in brief: as §1
# [23] = biological target: Man(a1-3)[Man(a1-6)]Man(b1-4)GlcNAc(b1-4)[Fuc(a1-6)]GlcNAc
# Method in brief: as §1
# [24] = biological target: Neu5Ac(a2-3)Gal(b1-3)GalNAc
# Method in brief: as §1
# [25] = biological target: Neu5Ac(a2-3)Gal(b1-3)GalNAc6S
# Method in brief: as §1
# [26] = biological target: Neu5Ac(a2-3)Gal(b1-3)GlcNAc6S
# Method in brief: as §1
# [27] = biological target: Neu5Ac(a2-3)Gal(b1-3)[GlcNAc(b1-6)]GalNAc
# Method in brief: as §1
# [28] = biological target: Neu5Ac(a2-3)Gal(b1-3)[Neu5Ac(a2-6)]GalNAc
# Method in brief: as §1
# [29] = biological target: Neu5Ac(a2-3)Gal(b1-4)GlcNAc(b1-2)[Neu5Ac(a2-3)Gal(b1-4)GlcNAc(b1-4)]Man(a1-3)[GlcNAc(b1-4)][Neu5Ac(a2-3)Gal(b1-4)GlcNAc(b1-4)Man(a1-6)]Man(b1-4)GlcNAc(b1-4)GlcNAc
# Method in brief: as §1
# [30] = biological target: Neu5Ac(a2-3)Gal(b1-4)GlcNAc(b1-3)Gal
# Method in brief: as §1
# [31] = biological target: Neu5Ac(a2-3)Gal(b1-4)GlcNAc(b1-6)[Neu5Ac(a2-3)Gal(b1-3)]GalNAc
# Method in brief: as §1
# [32] = biological target: Neu5Ac(a2-3)Gal(b1-4)GlcNAc6S
# Method in brief: as §1
# [33] = biological target: Neu5Ac(a2-3)Gal(b1-4)[Fuc(a1-3)]GlcNAc(b1-6)[Neu5Ac(a2-3)Gal(b1-3)]GalNAc
# Method in brief: as §1
# [34] = biological target: Neu5Ac(a2-3)Gal6S(b1-4)[Fuc(a1-3)]GlcNAc
# Method in brief: as §1
# [35] = biological target: Neu5Ac(a2-3)[GalNAc(b1-4)]Gal(b1-4)GlcNAc
# Method in brief: as §1
# Neu5Ac(a2-6)Gal = biological target: Neu5Ac(a2-6)Gal
# Method in brief: as §1
# [36] = biological target: Neu5Ac(a2-6)Gal(b1-3)GlcNAc(b1-3)[Gal(b1-4)GlcNAc(b1-6)]Gal(b1-4)Glc
# Method in brief: as §1
# Neu5Ac(a2-6)Gal(b1-4)Glc = biological target: Neu5Ac(a2-6)Gal(b1-4)Glc
# Method in brief: as §1
# [37] = biological target: Neu5Ac(a2-6)Gal(b1-4)GlcNAc(b1-2)Man(a1-3)[Neu5Ac(a2-6)Gal(b1-4)GlcNAc(b1-2)Man(a1-6)]Man(b1-4)GlcNAc(b1-4)[Fuc(a1-6)]GlcNAc
# Method in brief: as §1
# [38] = biological target: Neu5Ac(a2-6)Gal(b1-4)GlcNAc(b1-3)Gal(b1-3)GlcNAc
# Method in brief: as §1
# [39] = biological target: Neu5Ac(a2-8)Neu5Ac(a2-3)Gal(b1-4)GlcNAc
# Method in brief: as §1
binder,measurement,setting,value
"MAL-II (Maackia amurensis), P93248 (protein) ATSNSKPTQVLLATFLTFFFLLLNNVNSSDELSFTINNFVPNEADLLFQGEASVSSTGVLQLTRVENGQPQQYSVGRALYAAPVRIWDNTTGSVASFSTSFTFVVKAPNPTITSDGLAFFLAPPDSQIPSGRVSKYLGLFNNSNSDSSNQIVAVEFDTYFGHSYDPWDPNYRHIGIDVNGIESIKTVQWDWINGGVAFATITYLAPNKTLIASLVYPSNQTSFIVAASVDLKEILPEWVRVGFSAATGYPTQVETHDVLSWSFTSTLEANSDAATENNVHIARYTA",glycan array binding signal (z-score),[1],-0.182
same,glycan array binding signal (z-score),[2],0.051
same,glycan array binding signal (z-score),[3],-0.241
same,glycan array binding signal (z-score),[4],-0.171
same,glycan array binding signal (z-score),[5],-0.266
same,glycan array binding signal (z-score),[6],-0.177
same,glycan array binding signal (z-score),[7],-0.195
same,glycan array binding signal (z-score),[8],-0.261
same,glycan array binding signal (z-score),[9],-0.188
same,glycan array binding signal (z-score),[10],0.244
same,glycan array binding signal (z-score),[11],-0.252
same,glycan array binding signal (z-score),Gal(a1-4)Gal(b1-4)Glc,-0.133
same,glycan array binding signal (z-score),Gal(a1-4)Gal(b1-4)GlcNAc,-0.185
same,glycan array binding signal (z-score),[12],-0.172
same,glycan array binding signal (z-score),[13],0.068
same,glycan array binding signal (z-score),[14],-0.263
same,glycan array binding signal (z-score),[15],-0.267
same,glycan array binding signal (z-score),[16],-0.229
same,glycan array binding signal (z-score),[17],0.674
same,glycan array binding signal (z-score),[18],-0.23
same,glycan array binding signal (z-score),Gal3S(b1-3)GalNAc,8.15
same,glycan array binding signal (z-score),Gal3S(b1-3)GlcNAc,2.09
same,glycan array binding signal (z-score),Gal3S(b1-4)Glc,1.81
same,glycan array binding signal (z-score),Gal3S(b1-4)Glc6S,3.27
same,glycan array binding signal (z-score),Gal3S(b1-4)GlcNAc6S,6.03
same,glycan array binding signal (z-score),[19],2.12
same,glycan array binding signal (z-score),Gal3S4S(b1-4)GlcNAc,-0.162
same,glycan array binding signal (z-score),Gal3S6S(b1-4)GlcNAc,-0.222
same,glycan array binding signal (z-score),Gal4S6S(b1-4)GlcNAc,-0.156
same,glycan array binding signal (z-score),GalNAc(b1-4)GlcNAc6S,-0.292
same,glycan array binding signal (z-score),[20],-0.148
same,glycan array binding signal (z-score),[21],-0.159
same,glycan array binding signal (z-score),Kdn(a2-3)Gal(b1-3)GalNAc,3.27
same,glycan array binding signal (z-score),[22],-0.107
same,glycan array binding signal (z-score),[23],-0.337
same,glycan array binding signal (z-score),[24],3.54
same,glycan array binding signal (z-score),[25],5.77
same,glycan array binding signal (z-score),[26],-0.11
same,glycan array binding signal (z-score),[27],3.23
same,glycan array binding signal (z-score),[28],7.48
same,glycan array binding signal (z-score),[29],-0.282
same,glycan array binding signal (z-score),[30],-0.196
same,glycan array binding signal (z-score),[31],3.13
same,glycan array binding signal (z-score),[32],-0.215
same,glycan array binding signal (z-score),[33],0.889
same,glycan array binding signal (z-score),[34],-0.22
same,glycan array binding signal (z-score),[35],-0.213
same,glycan array binding signal (z-score),Neu5Ac(a2-6)Gal,-0.234
same,glycan array binding signal (z-score),[36],-0.18
same,glycan array binding signal (z-score),Neu5Ac(a2-6)Gal(b1-4)Glc,-0.184
same,glycan array binding signal (z-score),[37],-0.089
same,glycan array binding signal (z-score),[38],-0.178
same,glycan array binding signal (z-score),[39],-0.255
